High-throughput results: PubChem BioAssay, Johns Hopkins Ion Channel Center
A selection: hits, their analogues and other compounds. The true share with any hit is near 2.3%.
ANO1 activ: TMEM16A chloride channel activators or potentiators, primary screen, cell-based, HTS; hit rate 0.3% among 340,000; HEK293 TMEM16A/YFP-H148Q/I152L, iodide quench fluorescence; hits give low values; B-score at 10 µM; Anoctamin-1 (Mus musculus), Q8BHY3;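 active = fluorescence-ratio B-score plate-corrected deviation score at least 3 library SD below zero, with starting fluorescence score within 5 deviations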;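 note: channel opened by trigger with iodide after compound preincubation; score built on the fluorescence ratio of max minus min over baseline; more negative score means more quench and so TMEM16A activation or potentiation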
Target sequence (Q8BHY3 whole entry, looked up): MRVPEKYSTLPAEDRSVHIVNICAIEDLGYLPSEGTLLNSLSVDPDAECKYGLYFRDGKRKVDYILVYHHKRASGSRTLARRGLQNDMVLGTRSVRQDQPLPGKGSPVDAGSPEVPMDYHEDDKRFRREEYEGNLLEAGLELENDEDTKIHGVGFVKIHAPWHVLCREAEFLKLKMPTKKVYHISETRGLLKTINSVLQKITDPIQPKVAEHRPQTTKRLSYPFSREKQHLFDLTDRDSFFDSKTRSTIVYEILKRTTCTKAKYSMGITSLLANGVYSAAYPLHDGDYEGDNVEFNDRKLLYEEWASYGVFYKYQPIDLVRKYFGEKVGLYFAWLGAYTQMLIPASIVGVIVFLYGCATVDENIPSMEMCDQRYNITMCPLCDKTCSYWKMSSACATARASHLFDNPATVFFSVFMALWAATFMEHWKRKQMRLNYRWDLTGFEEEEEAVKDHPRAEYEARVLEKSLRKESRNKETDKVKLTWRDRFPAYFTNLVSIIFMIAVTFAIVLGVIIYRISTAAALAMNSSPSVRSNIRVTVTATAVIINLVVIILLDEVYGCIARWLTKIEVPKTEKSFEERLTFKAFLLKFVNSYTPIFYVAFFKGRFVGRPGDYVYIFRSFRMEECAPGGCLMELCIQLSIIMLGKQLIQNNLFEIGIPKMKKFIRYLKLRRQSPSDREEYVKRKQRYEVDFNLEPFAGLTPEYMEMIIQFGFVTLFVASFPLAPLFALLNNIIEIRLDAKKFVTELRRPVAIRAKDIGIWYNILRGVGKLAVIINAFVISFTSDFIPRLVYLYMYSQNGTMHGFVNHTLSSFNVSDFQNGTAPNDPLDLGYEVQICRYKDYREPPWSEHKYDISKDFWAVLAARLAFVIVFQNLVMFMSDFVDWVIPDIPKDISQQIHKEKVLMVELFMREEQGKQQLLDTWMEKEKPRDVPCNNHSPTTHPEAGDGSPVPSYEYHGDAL
CHT allo act: CHT positive allosteric modulators, primary screen, cell-based, membrane potential dye, choline EC20; CHT-expressing cells; hits give high values; LV-AA mutant CHT in HEK293 cells; hit rate 0.49% among 310,000; B-score at 10 µM; High affinity choline transporter 1 (Homo sapiens), Q9GZV3;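 active = initial fluorescence not abnormally high and integrated response B-score, plate-corrected, over 3 SD above library mean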
CHT inh: inhibitors of human choline transporter CHT. AID 488975, 2010. hit rate 0.86% among 310,000. CHT-expressing cells, membrane potential dye, choline response; hits give low values. B-score at 10 µM;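 active = B-score over 3 SD under the library average, and starting fluorescence ratio not unusually high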;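 note: choline stimulus applied at its EC90 after an EC20 pre-addition; B-score computed on integrated fluorescence ratio after choline addition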
ANO1 block: TMEM16A chloride channel inhibitors, primary screen, cell-based, HTS; Anoctamin-1 (Mus musculus), Q8BHY3; normalized B-score (activity score, 25-100; higher = stronger inhibition) at 10 µM; hit rate 1.2% among 310,000; HEK293 TMEM16A/YFP iodide influx fluorescence, ionomycin;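 active = ratio plate-corrected score three or more library SD toward inhibition, starting fluorescence score within five deviations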;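 note: score derived from kinetic fluorescence span divided by baseline fluorescence per well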
CHT block conf: CHT inhibitors, confirmation, cell-based, membrane potential dye, duplicate; shares compounds with CHT inh; CHT-expressing cells, choline membrane potential dye; LV-to-AA substituted CHT, HEK293 cells; CHT activity remaining % of control (hits give low values), % at 10 µM; hit rate 70% among 2,400;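 active = choline transporter activity left, mean of duplicates at 10 µM, below buffer-only control mean minus 3 SD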;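 note: depolarization triggered by choline at its EC90 following an EC20 pre-addition; 0% = hemicholinium-3 full block and 100% = buffer-only control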
HEK293 MPD ctr: membrane potential effects in parental HEK293, counter-screen for CHT inhibitor project, cell-based, membrane potential dye; shares compounds with CHT inh; choline response; active = decrease or increase beyond buffer ±3SD; membrane potential ratio readout (active if shifted either direction beyond buffer ±3SD; no single direction) at 10 µM; hit rate 4% among 2,400; AID 493222, 2011;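 note: parental cells lack the transporter so any hit is non-specific; ratio is peak minus trough fluorescence over baseline after EC90 choline challenge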
The depositor's hits bear a star; i = inactive; nt = no result given.

SMILES	ANO1 activ	CHT allo act	CHT inh	ANO1 block	CHT block conf	HEK293 MPD ctr
CCN(CC)S(=O)(=O)c1ccc(/C=C/C(=O)NC2CCCCC2)cc1	i	i	-7.05*	i	45.6%*	i
CCn1c(SCC(=O)c2ccccc2)nnc1-c1cccs1	i	i	-6.65*	i	68.3%*	i
Cc1ccn2c(=O)nc(SCC(=O)NC3CCCC3)nc2c1	i	i	i	i	nt	nt
O=C(NCCCn1ccnc1)c1cnn2c1NC(c1ccccc1)CC2C(F)(F)F (centres undefined)	i	i	-13.6*	i	9.0%*	i
CCOC(=O)c1nnn(-c2nonc2N)c1CN1CCCCCC1	i	i	i	i	nt	nt
C/C(=N/NC(=O)CN1CCN(Cc2ccccc2Cl)CC1)c1cccs1	i	i	i	i	nt	nt
NC(=O)c1cc(Cl)ccc1OCC(=O)Nc1ccc2c(c1)OCO2	i	nt	nt	nt	nt	nt
Cc1ccc(-c2c[n+]3c(n2-c2ccccc2)CCC3)cc1	i	i	i	i	nt	nt
CCN(CC(=O)NCc1ccc(F)cc1)C(=O)c1ccc(Cl)cc1	i	i	i	i	nt	nt
CCOC(=O)c1c(NC(=O)CSc2ncn[nH]2)sc(C)c1C	i	i	-6.72*	i	i	i
O=C1Nc2cc(C(=O)NCCCN3CCCC3)ccc2S/C1=C\c1ccccc1	i	i	-10.7*	i	24.4%*	i
O=C(CCN1C(=O)[C@@H]2Cc3ccccc3CN2C1=O)NCc1ccc(Cl)cc1	i	i	i	i	nt	nt
CCOC(=O)CSc1nnc(CNc2ccccc2Cl)n1-c1ccccc1	i	i	-5.34*	i	i	i
Cc1ccc(S(=O)(=O)NC2=C(N3CCN(Cc4ccccc4)CC3)C(=O)c3ccccc3C2=O)cc1	i	i	-5.55*	i	70.9%*	i
O=C(c1ccccc1Br)N1CCN(Cc2ccc3c(c2)OCO3)CC1	i	i	i	i	nt	nt
COc1cccc(NC(=O)c2nc(S(C)(=O)=O)ncc2Cl)c1	i	i	-6.85*	i	36.0%*	i
Cc1[nH]n(-c2cccc(Cl)c2)c(=O)c1-c1ccccc1	i	i	-6.12*	i	67.5%*	i
COc1ccc(COC(=O)CCS(=O)(=O)c2ccc(C)cc2)cc1F	i	i	i	i	nt	nt
CC1=NOC(=O)/C1=C/c1ccc(O)c(Cl)c1	i	i	-8.62*	i	26.8%*	i
CCOCCCn1c(=S)[nH]c2cc(C(=O)N3CCN(C4CCCCC4)CC3)ccc2c1=O	i	i	-5.05*	i	57.1%*	i
Cc1nnc(SCC(=O)c2ccccc2)n1Cc1ccccc1	i	i	-5.29*	i	47.1%*	-8.62*
COc1cccc(C2=NOC(C(=O)NCc3ccc(F)cc3)C2)c1 (centres undefined)	i	i	-5.12*	i	66.1%*	i
N#Cc1ccc(C2=NC(C(F)(F)F)(C(F)(F)F)c3c(n(Cc4ccco4)c(=O)[nH]c3=O)N2)cc1	i	i	-10.8*	100*	56.5%*	i
N#Cc1nc(Nc2cccc(Cl)c2)c2ncn(C3CCCC3)c2n1	i	nt	nt	nt	nt	nt
CC(C)Cn1c(N)c(C(=O)COC(=O)c2ccccc2Cl)c(=O)n(C)c1=O	i	i	-10.1*	i	i	i
SMILES	ANO1 activ	CHT allo act	CHT inh	ANO1 block	CHT block conf	HEK293 MPD ctr
CC(C)c1c(C(=O)N/N=C/c2cccc(OCc3ccc(F)cc3)c2)nnn1-c1nonc1N	i	i	-6.63*	i	68.0%*	i
COc1cccc(N2CCN(C(=O)C3CCCN(c4ncnc5c4nc4n5CCCCC4)C3)CC2)c1 (centres undefined)	i	i	-5.67*	i	37.8%*	i
C/C(=C/c1ccccc1)C(=O)N1CC(C)OC(C)C1 (centres undefined)	i	i	i	i	nt	nt
CC(C)CN1C(=O)c2ccc(C(=O)Nc3ccc(O)cc3C(=O)O)cc2C1=O	i	i	i	i	nt	nt
Cc1ccc(C)c(NC(=O)CN(C)C(=O)/C=C/c2ccco2)c1	i	i	i	i	nt	nt
Cc1ccc(SCC2=NN(c3nc(C)cc(C)n3)C(=O)C2)cc1	i	i	-6.46*	i	23.4%*	i
O=C(CN1C(=O)NC2(CCCc3ccccc32)C1=O)N1CCc2ccccc2C1 (centres undefined)	i	i	-6.09*	i	34.0%*	i
CC1CCN(C(=O)COC(=O)c2cccc(S(=O)(=O)N(C)c3ccccc3)c2)CC1	i	nt	nt	nt	nt	nt
Cc1ccc(C(=O)C(C)OC(=O)CCN2C(=O)C3C4C=CC(C5CC45)C3C2=O)cc1 (centres undefined)	i	i	i	i	nt	nt
Cc1ccc(CS(=O)Cc2ccc(C(=O)NC3CCCCCC3)o2)cc1 (centres undefined)	i	i	-9.45*	i	36.2%*	i
CCOc1ccc(/C=N/NC(=O)Cc2ccccc2)cc1CN1CC2CC(C1)c1cccc(=O)n1C2 (centres undefined)	i	nt	nt	nt	nt	nt
O=C(O)CCNC1C=CS(=O)(=O)C1 (centres undefined)	i	i	-6.19*	i	i	i
Cc1nc(SCC(=O)NC(=O)NCc2ccccc2)nc(C)c1C	i	i	-6.16*	i	68.6%*	i
CC1CCCCC1NC(=O)c1cccc(N2C(=O)C3C4C=CC(C4)C3C2=O)c1 (centres undefined)	i	i	-8.4*	i	28.3%*	i
O=C(CCC(=O)Nc1nnc(C2CCCCC2)s1)Nc1ccccc1	i	i	i	i	nt	nt
COc1ccc(-c2cn(CCO)c(CCN)n2)cc1	i	i	i	i	nt	nt
CC(C)[C@H]1C(=O)Nc2ccccc2N1C(=O)N[C@@H](Cc1ccccc1)C(=O)N[C@H](Cc1ccccc1)C(=O)O	i	i	-7.2*	i	i	i
O=[N+]([O-])c1ccc(NN=Cc2cccc3ccccc23)cc1	i	nt	nt	nt	nt	nt
O=C(C[n+]1ccccc1)N/N=C/c1ccc(Cl)cc1	i	nt	nt	nt	nt	nt
O=S(=O)(c1ccccc1)N(C1=NCCS1)S(=O)(=O)c1ccccc1	i	i	i	i	nt	nt
Cc1c(NC(=O)CSc2nnc(C(C)Oc3ccc(Cl)cc3)n2-c2ccccc2)c(=O)n(-c2ccccc2)n1C (centres undefined)	i	i	-10*	i	21.8%*	i
